Experimental data taken from the supplement of paper PMC8387472.
Where a name gives a salt, the structure may show the parent alone. ± gives the standard deviation of the averaged measurements.

Tested on: mESC LDLR-Dup GFP reporter (SpCas9 MH-deletion repair)
Experiment: fraction of GFP+ cells relative to DMSO control (fold change); higher = more MH-deletion repair to in-frame LDLR (or more editing)
Conditions: 2 µM; 7 days post-transfection

| SMILES | fraction of GFP+ cells |
| --- | --- |
| NC(=O)c1ccccc1 [Benzamide] | 1.01 ± 0.07 |
| Cc1ccc(S(=O)(=O)c2ccc([N+](=O)[O-])o2)cc1 | 1.39 ± 0.46 |
| O=C(NCC1(c2nc(-c3ccccc3)cs2)CCOCC1)c1cccc(-c2noc(C(F)(F)F)n2)c1 | 0.752 ± 0.12 |
| CC(C)OC(=O)[C@H](C)N[P@](=O)(OC[C@H]1O[C@@H](n2ccc(=O)[nH]c2=O)[C@](C)(F)[C@@H]1O)Oc1ccccc1 [Sofosbuvir (PSI-7977, GS-7977)] | 1.03 ± 0.4 |
| CC(C(=O)Nc1cccc(/N=C/c2c(O)ccc3ccccc23)c1)c1ccccc1 (centres undefined) [Salermide] | 0.987 ± 0.56 |
| O=C(CCCCCCC(=O)Nc1ccc([C@H]2O[C@@H](CSc3nc(-c4ccccc4)c(-c4ccccc4)o3)C[C@@H](c3ccc(CO)cc3)O2)cc1)NO [Tubacin] | 0.972 ± 0.16 |
| O=c1nc(N2CCOCC2)oc2c(-c3cccc4c3sc3ccccc34)cccc12 | 0.761 ± 0.24 |
| COc1c(N2C[C@@H]3CCCN[C@@H]3C2)c(F)cc2c(=O)c(C(=O)O)cn(C3CC3)c12 [Moxifloxacin HCl] | 0.624 ± 0.29 |
| O=C(O)COc1ccc(Br)cc1C=C1SC(=S)N(Cc2cccnc2)C1=O [Skp2 inhibitor C1 (SKPin C1)] | 0.783 ± 0.085 |
| O=S(=O)(c1cccc2cnccc12)N1CCCNCC1 [Fasudil (HA-1077) HCl] | 2.2 ± 0.25 |
| Nc1ncnc2c1ncn2[C@@H]1O[C@H](CO)[C@@H](O)[C@H]1O [Adenosine] | 1.04 ± 0.13 |
| CN1CCN(c2c(F)cc3c(=O)c(C(=O)O)cn4c3c2OCN4C)CC1 [Marbofloxacin] | 1.19 ± 0.59 |
| N#Cc1ccc2ncnc(NCCc3ccccc3)c2c1 [Senexin A] | 0.863 ± 0.11 |
| CCn1cc(C(=O)O)c(=O)c2cc(F)c(N3CCNCC3)cc21 [Norfloxacin] | 1.01 ± 0.13 |
| NC(=O)c1cccnc1 [Nicotinamide (Vitamin B3)] | 1.74 ± 0.82 |
| O=C(O)c1cc(I)ccc1NC(=O)[C@H](Cc1ccccc1)NCc1ccccc1 | 1.89 ± 0.36 |
| CC1=C(/C=C/C(C)=C/C=C/C(C)=C/C(=O)O)C(C)(C)CCC1 [Tretinoin] | 0.923 ± 0.026 |
| CCn1cc(C(=O)O)c(=O)c2cc(F)c(N3CCN(C)CC3)cc21 [Pefloxacin Mesylate Dihydrate] | 1.13 ± 0.09 |
| O=C(Nc1ccc(Cl)cc1)C1CCCN(C(=O)c2cccc(-c3ccco3)c2)C1 (centres undefined) | 0.756 ± 0.13 |
| O=S(=O)(N=Cc1c(O)ccc2ccccc12)c1cccs1 | 1.15 ± 0.65 |

| SMILES | fraction of GFP+ cells |
| --- | --- |
| CCN1/C(=C/C(C)=O)Sc2ccc(OC)cc21 | 0.802 ± 0.095 |
| CC1CCc2cc(F)cc3c(=O)c(C(=O)O)cn1c23 (centres undefined) [Flumequine] | 0.977 ± 0.12 |
| C#CCC(Cc1cnc2nc(N)nc(N)c2n1)c1ccc(C(=O)N[C@@H](CCC(=O)O)C(=O)O)cc1 (some centres undefined) [Pralatrexate] | 1.43 ± 0.46 |
| Nc1[nH]cnc2ncnc1-2 [Adenine sulfate] | 1.1 ± 0.025 |
| O=P(O)(O)C(O)(Cn1ccnc1)P(=O)(O)O [Zoledronic Acid Monohydrate] | 1.07 ± 0.25 |
| NC1CCN(c2c(F)cc3c(=O)c(C(=O)O)cn(C4CC4)c3c2Cl)C1 (centres undefined) [Clinafloxacin] | 0.685 ± 0.25 |
| CN(Cc1cnc2nc(N)nc(N)c2n1)c1ccc(C(=O)N[C@@H](CCC(=O)O)C(=O)O)cc1 [Methotrexate] | 1.53 ± 0.28 |
| C[C@H]1COc2c(N3CCN(C)CC3)c(F)cc3c(=O)c(C(=O)O)cn1c23 [Levofloxacin] | 0.954 ± 0.01 |
| Cc1cnc(NC(=O)Nc2cc(Br)c(C)cc2OC[C@@H]2CNCCO2)cn1 | 1.14 ± 0.08 |
| CC(N)C12CC3CC(CC(C3)C1)C2 (centres undefined) [Rimantadine Hydrochloride] | 0.701 ± 0.034 |
| COc1cc2c(c(OC)c1OC)-c1c(cc3c(c1OC)OCO3)CC(C)C(C)C2 (centres undefined) [Schisandrin B (Sch B)] | 1.02 ± 0.2 |
| Cc1ncc([N+](=O)[O-])n1CCO [Metronidazole] | 0.96 ± 0.35 |
| CC1=C(C(=O)Nc2cc3cn[nH]c3cc2F)C(c2ccc(C(F)(F)F)cc2)CC(=O)N1 (centres undefined) | 1.27 ± 0.48 |
| COCCCc1sc(-c2ccccc2)nc1C(=O)Nc1ccccc1-c1nc2cc(CN3CCCC3)cnc2s1 | 1.15 ± 0.33 |
| Oc1nc(-c2ccc(C(F)(F)F)cc2)nc2c1CSCC2 | 0.752 ± 0.014 |
| COc1cc(Cc2cnc(N)nc2N)cc(OC)c1OC [Trimethoprim] | 0.773 ± 0.079 |
| O=C(Nc1cccc(Cl)c1)Nc1ncc(CCNc2ncnc3ccsc23)s1 [SNS-314 Mesylate] | 0 |
| Nc1cc(F)ccc1NC(=O)/C=C/c1cnn(C/C=C/c2ccccc2)c1 | 0.555 ± 0.17 |
| C[C@H](Oc1cc(-c2cnn(C3CCNCC3)c2)cnc1N)c1c(Cl)ccc(F)c1Cl [(S)-crizotinib] | 0.94 ± 0.18 |
